Assay results taken from PubChem BioAssay AID485314 (National Center for Advancing Translational Sciences (NCATS), 2010).
Where “and” joins values, the source holds several entries; their conditions need not be identical. Equal values may be shown once. The campaign covered roughly 340,000 compounds. About 4,500 (1.3%) were called active. Where a call stands in place of a potency, no number is given. Inconclusive results (about 5%) are left out. The call rests on the fitted dose curve; in most records, active means well fitted inhibition curve with a large enough effect; inconclusive means small, poorly fitted or top-dose-only effect, or another doubt; inactive means no such curve, though single readings can be large or run the other way. Many of the other results were omitted from the sample, so actives are more common in it than they were. Where a structure was tested more than once in an assay, its records may differ in their call.

Target: DNA polymerase beta (Homo sapiens) (UniProt P06746)
Test: qHTS Assay for Inhibitors of DNA Polymerase Beta
Settings: Pol beta primer extension/strand displacement, fluorescence kinetic; series mostly up to 114 µM
Procedure, shortened: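 Enzyme-only controls used 10 nM Pol beta; buffer lacking enzyme served as negative control. Compound preincubated 15 min, then 50 nM substrate added; 0 and 10 min reads at room temperature.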
Potency means the concentration at half of the fitted maximal effect.

Compound | Potency
COC(=O)COc1ccc2c(c1C)O/C(=C\c1ccco1)C2=O | 50.1 µM (active)
COc1ccc(NS(=O)(=O)c2cc3c4c(c2)CC(=O)N4CCC3)cc1Cl | inactive
COc1ccc(-c2nc3sc(CCNC(=O)C(C)(C)C)c(C)n3n2)cc1 | inactive
Oc1c(C(c2ccccc2Cl)N2CCOCC2)sc2nc(-c3ccco3)nn12 (stereo not drawn) | inactive
CN(c1ccccc1)S(=O)(=O)c1ccc(Cl)c(C(=O)OCC(=O)NCc2ccco2)c1 | inactive
CCOC(=O)c1c(NC(=O)c2ccc(S(=O)(=O)N3CCCC(C)C3)cc2)sc2c1CCN(C(C)C)C2 (stereo not drawn) | inactive
Cc1ccc(Cn2c(C)nc3c(c2=O)c2nc4ccccc4nc2n3Cc2ccco2)cc1 | 10 µM (active)
CCOc1ccc2[nH]c(=O)c(CN(CCCO)S(=O)(=O)c3ccc(F)cc3)cc2c1 | inactive
COc1ccccc1-c1cc2nc(C)c(CCC(=O)O)c(C)n2n1 | inactive
CCS(=O)(=O)C1=NSC2=NC(=O)/C(=C\c3ccc(OS(=O)(=O)c4ccccc4)cc3)C(=N)N21 | inactive
CCc1nnc(NC(=O)Cc2cccs2)s1 | inactive
Cc1cc(=O)n2[nH]c(-c3sccc3-n3c(C)ccc3C)cc2n1 | 44.7 µM (active)
COc1ccccc1NC(=O)CN1C(=O)c2ccccc2Sc2ccc(C(=O)N3CCCC3)cc21 | 50.1 µM (active)
Cc1cccc(N2CCN(C(=O)CCSCc3ccccc3F)CC2)c1C | inactive
COc1cc(/C=C2/SC(=S)N(Cc3ccccc3)C2=O)cc(OC)c1O | 14.1 µM (active)
Cc1c(Cl)cccc1NC(=O)N1CCN(C(=O)c2nsc3ccccc23)CC1 | inactive
Cc1nc2ccc(C(=O)N/N=C/c3ccc(O)cc3)cc2[nH]1 | 17.8 µM (active)
COC/C=C/C1=CC2=CC(=O)C(C)(OC(=O)CCC(=O)OC)C(=O)C2=CO1 (stereo not drawn) | 39.8 µM (active)
O=C(N/N=C/C=C/c1ccco1)c1cccs1 | 25.1 µM (active)
O=C(CSC1=NCCS1)Nc1nc(-c2ccccc2)cs1 | inactive
O=C(N/N=C/c1ccc(O)c(O)c1)C1c2ccccc2Oc2ccccc21 | 7.08 µM (active)
COc1cccc(CNS(=O)(=O)c2ccc3c(c2)CC(C)N3C(=O)C2CCC2)c1 (stereo not drawn) | inactive
O=c1c2ccccc2c(-c2ccc(Br)cc2)nn1Cc1ccccc1 | inactive
C=Cc1ccc(Cn2c(C(=O)O)c(CNC3CCCC3)c3ccc(C)cc32)cc1 | inactive

Compound | Potency
O=[N+]([O-])c1ccc(N2CCSCC2)cc1O | inactive
COc1ccc(S(=O)(=O)NCC(c2ccc(N(C)C)cc2)N2CCc3ccccc32)cc1OC (stereo not drawn) | inactive
Cc1ccc(-c2csc(NC(=O)Cn3[nH]c(=O)c4ccccc4c3=O)n2)cc1 | inactive
CCNC(=S)N1CCC(c2nc3cc(C)c(C)cc3[nH]2)CC1 | inactive
CCN1CCN(C(c2ccc(C)cc2)c2c(O)cc(C)n(Cc3ccco3)c2=O)CC1 (stereo not drawn) | inactive
CCOCCCNC(=O)c1cn(CC)c2ccc(S(=O)(=O)N3CCc4ccccc4C3)cc2c1=O | inactive
Cc1ccccc1-c1nnc(SCC(=O)NCc2ccc3c(c2)OCO3)n1C | inactive
CCC(c1nnnn1C1CCCC1)N1CCN(C(=O)c2ccco2)CC1 (stereo not drawn) | 44.7 µM (active)
CC(=O)Nc1ccc(S(=O)(=O)N2CCN(c3ccccc3)CC2)cc1 | inactive
Cc1ccc(OCCCC(=O)Nc2ccc(S(=O)(=O)Nc3cc(C)nc(C)n3)cc2)cc1 | inactive
O=C(NCc1ccccc1)c1ccc2c(c1)nc1n2CCCCC1 | inactive
CCCCNC(=O)CSc1nc2n[nH]c(C)c2c(=N)n1-c1cccc(Cl)c1C | inactive
COc1ccc2nc(SCc3ccccc3)nc(C)c2c1 | inactive
Cc1ccc(-c2cnc(C3CC3)o2)cc1S(=O)(=O)Nc1cccc(C)c1C | inactive
COc1ccc(Cl)cc1NC(=O)CCC(=O)c1ccc(C)cc1 | inactive
COc1cc(OC)c(NC(=O)Cc2ccc(-n3c(C)nc4cccnc43)cc2)cc1Cl | inactive
Cc1cccc(CCNC(=O)c2ccc3c(c2)nc2n3CCC(C)C2)c1 (stereo not drawn) | inactive
CO/N=C(\C(=O)N[C@@H]1C(=O)N2C(C(=O)O)=C(COC(C)=O)CS[C@H]12)c1csc(N)n1 (stereo in doubt) | inactive and 25.1 µM (active)
O=C(Nc1ccc(OC(F)(F)F)cc1)C1CCCN(S(=O)(=O)c2ccc(Br)s2)C1 (stereo not drawn) | inactive
Cc1ccc(CN2CCC(CNC(=O)c3cnn(-c4ccccc4Cl)c3C3CCN(C(=O)OC(C)(C)C)CC3)CC2)cc1 | inactive
COc1ccc(C2(Nc3cccc(F)c3)C(=O)c3ccccc3C2=O)cc1 | inactive
CC(C)c1ccc(OCC(=O)N(Cc2ccc(N(C)C)cc2)C2CCS(=O)(=O)C2)cc1 (stereo not drawn) | inactive
CNc1ccc(-c2nc(-c3ccco3)no2)cc1[N+](=O)[O-] | inactive
CC1CCC2(CC1)N=C(c1ccccc1)C(=O)N2CC(=O)Nc1ccc(F)c(Cl)c1 (stereo not drawn) | inactive

Compound | Potency
CN(Cc1ccccc1)c1ncnc2onc(-c3ccc(F)cc3)c12 | inactive
O=C(O)CCC(=O)N(Cc1ccccc1)Cc1ccccc1 | inactive
Cc1ccc(/C=C(\C#N)C(=O)Nc2cccc3ncccc23)o1 | 3.16 µM (active)
O=C1c2ccccc2NC(c2ccc(-c3cccc(Cl)c3)o2)N1O (stereo not drawn) | inactive
CC(=O)c1ccc(N2CCN(C3C(=O)c4ccccc4N3C(C)=O)CC2)cc1 (stereo not drawn) | inactive
COc1ccccc1N1CCN(S(=O)(=O)CCNC(=O)COc2ccc(F)cc2)CC1 | inactive
O=C(O)C1=C[C@H](c2cccs2)C[C@H](OCCCCO)O1 | inactive
CCCCNC(=O)c1c[nH]c2ccc(S(=O)(=O)Nc3ccc(OCC)cc3)cc2c1=O | inactive
CC(=O)OC1=C(C(C)=O)N(Cc2ccccc2)S(=O)(=O)c2ccccc21 | inactive
C#Cc1ccc([C@@H]2C=C(C(=O)O)O[C@H](OCCCCO)C2)cc1 | 28.2 µM (active)
Cc1ccc(-c2cc(C(=O)N/N=C/C=C/c3ccccc3)n[nH]2)o1 | 17.8 µM (active)
Cc1ccc(C)c2sc(NC(=O)c3ccc(S(=O)(=O)N4CCCC4)cc3)nc12 | inactive
COc1cc(CNC(=O)c2cc3n(n2)CCCN(Cc2cccc(F)c2)C3=O)cc(OC)c1OC | inactive
COc1ccc(-c2cc(=O)c3c(O)cc(O[C@@H]4O[C@H](CO[C@@H]5O[C@@H](C)[C@H](O)[C@@H](O)[C@H]5O)[C@@H](O)[C@H](O)[C@H]4O)cc3o2)cc1O | 25.1 µM (active)
Cc1ccc(Cl)cc1NC(=O)Cc1ccc(-n2c(C)nc3cccnc32)cc1 | inactive
Cc1ccc(C)c(N2CCN(C(=O)Cn3nc(C)c4sc5ccccc5c4c3=O)CC2)c1 | inactive
CCOc1ccc(OCC)c(NC(=O)CCS(=O)(=O)c2ccc(C)cc2)c1 | inactive
Cc1ccc(-c2nc3ccccn3c2Nc2c(C)cccc2C)o1 | inactive
O=C(CC1N=C2c3ccccc3N=C(SCc3ccccc3Cl)N2C1=O)NCc1ccco1 (stereo not drawn) | 12.6 µM (active)
CCn1cc2nc(SCc3ccccc3Cl)n(CCc3ccccc3)c(=O)c2n1 | inactive
Cn1nc(-c2ccccc2)c(-c2ccccc2)c(C(=O)Nc2ccc(S(N)(=O)=O)cc2)c1=O | inactive
O=C(CSc1nc2ccccc2o1)N/N=C/c1ccccc1C(=O)O | inactive
C/C(=N\Nc1ncc(Cl)cc1Cl)c1cccs1 | inactive
COC(=O)c1ccc(C2C(C(=O)Nc3ccccc3)=C(C)Nc3nc4ccccc4n32)cc1 (stereo not drawn) | inactive

Compound | Potency
COc1ccccc1CNC(=O)C(=O)NCC(c1cccs1)S(=O)(=O)c1cccs1 (stereo not drawn) | inactive
O=C(Nc1cccc(Cl)c1)c1csnn1 | inactive
Cc1cc(C(=O)OCC(=O)NCc2ccco2)c(C)n1-c1ccccc1 | 22.4 µM (active)
CC(=O)NC1C(Oc2ccc(C=O)cc2)OC(COC(C)=O)C(OC(C)=O)C1OC(C)=O (stereo not drawn) | 39.8 µM (active)
Cc1c(Cl)cccc1NC(=O)C(=O)NCCc1csc2nc(-c3ccccc3F)nn12 | inactive
CCCOc1ccc(-c2cccc(NS(=O)(=O)c3ccccc3)c2)nn1 | inactive
Cc1cccc(Cn2c(CN3CCC(C(=O)NCc4ccccc4Cl)CC3)cc3ccccc32)c1 | inactive
COCCCNC(=O)c1ccc(NC(=O)c2nsc3ccccc23)cc1 | inactive
CSc1ccc(CCNC(=O)c2cnn(-c3ccccc3)c2-n2cccc2)cc1 | inactive
CCc1cccc(C)c1Nc1c(-c2ccc(N(C)C)cc2)nc2ncccn12 | inactive
COC(=O)CCCC1=CC2=CC(=O)C(C)(OC(=O)c3cccs3)C(=O)C2=CN1CC(C)C (stereo not drawn) | inactive
Cc1cccc(C2CC(=O)Oc3c2c(=O)n(C)c2ccccc32)c1 (stereo not drawn) | inactive
CCOc1ccc(-n2c(C)nc3c(cnn3-c3ccc(C)cc3)c2=O)cc1 | inactive
COC(=O)c1ccc2c(c1)N(CC(=O)Nc1ccc(C)c(C)c1)C(=O)c1ccccc1S2 | inactive
CC(C)(C)c1ccc(S(=O)(=O)Nc2ccc(O)c(Sc3nc4ccccc4s3)c2)cc1 | inactive
CCCn1c2ccccc2c2cnn(CC(=O)N3CCCC(C(=O)OCC)C3)c(=O)c21 (stereo not drawn) | inactive
Cc1ccc2onc(CC(=O)N3CCN(c4ccc(Cl)cc4)CC3)c2c1 | inactive
Fc1ccccc1Oc1ncnc2c1oc1ccccc12 | inactive
O=C(COC(=O)c1cc(S(=O)(=O)N2CCCCC2)ccc1Cl)NCc1ccco1 | inactive
CCN1/C(=C\c2ccc3ccccc3[n+]2CC)Sc2cc(C)ccc21 | 25.1 µM (active)
Cc1ccc(/C=N/NC(=O)CSc2nc3ccccc3o2)cc1 | 44.7 µM (active)
